# Laboratory results taken from the supplement of paper PMC6555819.
# Experiments:
# Experiment in all cases: PBM binding z-score (relative to random genomic background probes); higher = stronger binding; sequences stand for … in GC…GCGATTGACAGCGTAGAATGAAGG
# [1] = tested on: RARb homodimer (NR concentration 270 nM)
# How it was run: (§1)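 Scanned fluorescence from custom Agilent 4×180K protein-binding microarrays was regression-normalized. Binding z-scores use random background probes as reference. Ligand-free nuclear receptor dimers were incubated on the arrays for 1 h and detected with antibodies against each partner (one per run).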
# [2] = tested on: RARg:RXRa (NR concentration 270 nM, RXRa partner concentration 90 nM)
# How it was run: as §1
# [3] = tested on: RARg homodimer (NR concentration 270 nM)
# How it was run: as §1
# [4] = tested on: RXRa DBDmut IVT, anti-RXR (DBD mutation: RXRa K156A/R161A, NR concentration 90 nM)
# How it was run: as §1
# [5] = tested on: RXRa homodimer (NR concentration 180 nM)
# How it was run: as §1
# [6] = tested on: THRa:RXRa (NR concentration 90 nM, RXRa partner concentration 90 nM)
# How it was run: as §1
# [7] = tested on: THRa homodimer (NR concentration 90 nM)
# How it was run: as §1
# [8] = tested on: VDR:RXRa (NR concentration 270 nM, RXRa partner concentration 90 nM)
# How it was run: as §1
# [9] = tested on: VDR homodimer (NR concentration 270 nM)
# How it was run: as §1
sequence,measurement,setting,value
CGTCCAACGTCATAGGAGGTCAGTGAAGACAGAT,PBM binding z-score,[1],2.87
same,PBM binding z-score,[2],1.79
same,PBM binding z-score,[3],2.24
same,PBM binding z-score,[4],0.609
same,PBM binding z-score,[5],1.59
same,PBM binding z-score,[6],3.15
same,PBM binding z-score,[7],0.654
same,PBM binding z-score,[8],2.06
same,PBM binding z-score,[9],1.02
ACTTACGGGTCAACGAGGTTATAGCGCGCGTATA,PBM binding z-score,[1],3.76
same,PBM binding z-score,[2],5.67
same,PBM binding z-score,[3],5.32
same,PBM binding z-score,[4],2.92
same,PBM binding z-score,[5],6.24
same,PBM binding z-score,[6],4.09
same,PBM binding z-score,[7],0.869
same,PBM binding z-score,[8],7.58
same,PBM binding z-score,[9],4.01
AGAGACAGGTGAGTGAAGGTAACTCAGCTGGACG,PBM binding z-score,[1],0.498
same,PBM binding z-score,[2],0.327
same,PBM binding z-score,[3],0.547
same,PBM binding z-score,[4],-0.787
same,PBM binding z-score,[5],0.592
same,PBM binding z-score,[6],1.75
same,PBM binding z-score,[7],0.04
same,PBM binding z-score,[8],-0.141
same,PBM binding z-score,[9],-0.14
CGAACGAGGACATGAGTTGATAGCAAATGCCGAT,PBM binding z-score,[1],0.159
same,PBM binding z-score,[2],0.527
same,PBM binding z-score,[3],1.16
same,PBM binding z-score,[4],1.52
same,PBM binding z-score,[5],0.107
same,PBM binding z-score,[6],2.23
same,PBM binding z-score,[7],1.28
same,PBM binding z-score,[8],0.112
same,PBM binding z-score,[9],0.998
GCGACTGGGGGAAAGCAGGTTACCATAAGGTTGG,PBM binding z-score,[1],0.976
same,PBM binding z-score,[2],0.585
same,PBM binding z-score,[3],0.39
same,PBM binding z-score,[4],0.147
same,PBM binding z-score,[5],0.696
same,PBM binding z-score,[6],2.25
same,PBM binding z-score,[7],0.613
same,PBM binding z-score,[8],0.39
same,PBM binding z-score,[9],0.229
GCGACTGGGGCCTCAGCAGGTTACCATAACTTAA,PBM binding z-score,[1],0.199
same,PBM binding z-score,[2],-0.489
same,PBM binding z-score,[3],-0.568
same,PBM binding z-score,[4],-0.479
same,PBM binding z-score,[5],-0.182
same,PBM binding z-score,[6],1.19
same,PBM binding z-score,[7],-0.118
same,PBM binding z-score,[8],-0.529
same,PBM binding z-score,[9],-0.622
CGTCCAAGGTCATAGGAGGTCGGTGAAGACAGAT,PBM binding z-score,[1],4.09
same,PBM binding z-score,[2],6.01
same,PBM binding z-score,[3],6.48
same,PBM binding z-score,[4],3.77
same,PBM binding z-score,[5],6.13
same,PBM binding z-score,[6],4.77
same,PBM binding z-score,[7],2.45
same,PBM binding z-score,[8],5.71
same,PBM binding z-score,[9],3.77
TCTCGGAGGGCACGAAGGTCAGAGCTTTCCAGAG,PBM binding z-score,[1],3.94
same,PBM binding z-score,[2],4.11
same,PBM binding z-score,[3],3.97
same,PBM binding z-score,[4],0.77
same,PBM binding z-score,[5],2.79
same,PBM binding z-score,[6],2.63
same,PBM binding z-score,[7],-0.228
same,PBM binding z-score,[8],5.15
same,PBM binding z-score,[9],1.81
TAATATAGGTAATACAGGTGAAAGTCGGCATCTA,PBM binding z-score,[1],0.493
same,PBM binding z-score,[2],0.614
same,PBM binding z-score,[3],0.786
same,PBM binding z-score,[4],0.247
same,PBM binding z-score,[5],0.906
same,PBM binding z-score,[6],0.893
same,PBM binding z-score,[7],0.26
same,PBM binding z-score,[8],0.659
same,PBM binding z-score,[9],0.35
TCTTGTAGATCAAGCAGGTTAAGCAAGCCTGAGT,PBM binding z-score,[1],0.0597
same,PBM binding z-score,[2],-0.0759
same,PBM binding z-score,[3],-0.399
same,PBM binding z-score,[4],0.344
same,PBM binding z-score,[5],0.228
same,PBM binding z-score,[6],0.275
same,PBM binding z-score,[7],-0.299
same,PBM binding z-score,[8],0.328
same,PBM binding z-score,[9],-0.175
GCTTGTAGATAAAGGTTAAGAAAGACTAAGCTAA,PBM binding z-score,[1],0.948
same,PBM binding z-score,[2],1.29
same,PBM binding z-score,[3],1
same,PBM binding z-score,[4],-0.0132
same,PBM binding z-score,[5],1.86
same,PBM binding z-score,[6],1
same,PBM binding z-score,[7],-0.76
same,PBM binding z-score,[8],0.626
same,PBM binding z-score,[9],-0.0184
CTCGAAAGGTTGGTTGAGGTGAGTATACGGATAA,PBM binding z-score,[1],1.12
same,PBM binding z-score,[2],0.599
same,PBM binding z-score,[3],0.684
same,PBM binding z-score,[4],0.251
same,PBM binding z-score,[5],0.502
same,PBM binding z-score,[6],4.42
same,PBM binding z-score,[7],1.82
same,PBM binding z-score,[8],0.828
same,PBM binding z-score,[9],0.513
CCTTACGGGTCACGAGGTTAGAGCACGACGAGCG,PBM binding z-score,[1],3.63
same,PBM binding z-score,[2],6.04
same,PBM binding z-score,[3],5.46
same,PBM binding z-score,[4],2.04
same,PBM binding z-score,[5],6.47
same,PBM binding z-score,[6],3.45
same,PBM binding z-score,[7],0.765
same,PBM binding z-score,[8],4.98
same,PBM binding z-score,[9],1.84
TAGCCTAGGTCATGCGGGCCAGGATAGTGTCGGC,PBM binding z-score,[1],3.1
same,PBM binding z-score,[2],3.77
same,PBM binding z-score,[3],4.7
same,PBM binding z-score,[4],0.23
same,PBM binding z-score,[5],2.94
same,PBM binding z-score,[6],3.06
same,PBM binding z-score,[7],0.933
same,PBM binding z-score,[8],2.76
same,PBM binding z-score,[9],0.706
TAGCCTAGGTCATTGGGCCACTATAGTACGCATC,PBM binding z-score,[1],3.11
same,PBM binding z-score,[2],3.84
same,PBM binding z-score,[3],4.24
same,PBM binding z-score,[4],1.92
same,PBM binding z-score,[5],2.97
same,PBM binding z-score,[6],2.87
same,PBM binding z-score,[7],1.3
same,PBM binding z-score,[8],2.23
same,PBM binding z-score,[9],1.77
AATACAGGGTCGTCGTAGGCCAGAGTACGCACAG,PBM binding z-score,[1],1.42
same,PBM binding z-score,[2],2.13
same,PBM binding z-score,[3],1.29
same,PBM binding z-score,[4],1.76
same,PBM binding z-score,[5],2.81
same,PBM binding z-score,[6],3.4
same,PBM binding z-score,[7],0.245
same,PBM binding z-score,[8],2.62
same,PBM binding z-score,[9],1.78
CGTCAAAGTTCAAGGTAACGTAACAGAAAGCAGC,PBM binding z-score,[1],3.92
same,PBM binding z-score,[2],5.25
same,PBM binding z-score,[3],5.88
same,PBM binding z-score,[4],4.03
same,PBM binding z-score,[5],4.58
same,PBM binding z-score,[6],3
same,PBM binding z-score,[7],1.32
same,PBM binding z-score,[8],3.78
same,PBM binding z-score,[9],3.12
TATACAGCGTCAAAGGCCAGAGTACGAATGTCGA,PBM binding z-score,[1],0.415
same,PBM binding z-score,[2],0.284
same,PBM binding z-score,[3],0.525
same,PBM binding z-score,[4],-1.06
same,PBM binding z-score,[5],0.258
same,PBM binding z-score,[6],-0.433
same,PBM binding z-score,[7],-1.11
same,PBM binding z-score,[8],-0.305
same,PBM binding z-score,[9],-0.0431
AATACAGGGTCATGGTAGGCCAGAGTACGCACAG,PBM binding z-score,[1],3.69
same,PBM binding z-score,[2],5.54
same,PBM binding z-score,[3],4.93
same,PBM binding z-score,[4],3.15
same,PBM binding z-score,[5],6.91
same,PBM binding z-score,[6],4.38
same,PBM binding z-score,[7],1.95
same,PBM binding z-score,[8],4.95
same,PBM binding z-score,[9],3.24
CCTTGCGGGTCAAGGTTATAGCACGGGTGGTACG,PBM binding z-score,[1],3.04
same,PBM binding z-score,[2],4.37
same,PBM binding z-score,[3],4.11
same,PBM binding z-score,[4],0.089
same,PBM binding z-score,[5],4.68
same,PBM binding z-score,[6],3
same,PBM binding z-score,[7],0.776
same,PBM binding z-score,[8],2.95
same,PBM binding z-score,[9],1.01
CGAATGAGGGCATGAGTTGATAGCAAATGCCGAT,PBM binding z-score,[1],0.499
same,PBM binding z-score,[2],1.14
same,PBM binding z-score,[3],1.58
same,PBM binding z-score,[4],2.3
same,PBM binding z-score,[5],1.03
same,PBM binding z-score,[6],1.83
same,PBM binding z-score,[7],0.345
same,PBM binding z-score,[8],1.48
same,PBM binding z-score,[9],1.33
TCTAGTTTGTCAAAGGTCACACACTCGAAATGCG,PBM binding z-score,[1],4.86
same,PBM binding z-score,[2],6.06
same,PBM binding z-score,[3],5.71
same,PBM binding z-score,[4],2.14
same,PBM binding z-score,[5],6.98
same,PBM binding z-score,[6],4.07
same,PBM binding z-score,[7],1.98
same,PBM binding z-score,[8],5.12
same,PBM binding z-score,[9],2.58
CGTCAAAGTTCAACCAAGGTAACGTAAAGCACGC,PBM binding z-score,[1],4.13
same,PBM binding z-score,[2],5.85
same,PBM binding z-score,[3],6.21
same,PBM binding z-score,[4],4.5
same,PBM binding z-score,[5],4.98
same,PBM binding z-score,[6],5.14
same,PBM binding z-score,[7],1.18
same,PBM binding z-score,[8],4.77
same,PBM binding z-score,[9],4.3
TCATATAGGTAAACAGGTGGAAGTCCGTAAGTTA,PBM binding z-score,[1],0.247
same,PBM binding z-score,[2],0.462
same,PBM binding z-score,[3],0.0474
same,PBM binding z-score,[4],1.38
same,PBM binding z-score,[5],0.624
same,PBM binding z-score,[6],0.188
same,PBM binding z-score,[7],0.00908
same,PBM binding z-score,[8],0.7
same,PBM binding z-score,[9],0.154
ATCGAAAGGGCGAAGGTGAGTATACCCACCCGAA,PBM binding z-score,[1],1.17
same,PBM binding z-score,[2],1.63
same,PBM binding z-score,[3],1.2
same,PBM binding z-score,[4],-0.634
same,PBM binding z-score,[5],1.59
same,PBM binding z-score,[6],0.3
same,PBM binding z-score,[7],-0.75
same,PBM binding z-score,[8],0.347
same,PBM binding z-score,[9],-0.263
GCGACTGGGGTAAAGCAGGTTACCATAAGGTTGG,PBM binding z-score,[1],0.792
same,PBM binding z-score,[2],0.464
same,PBM binding z-score,[3],0.108
same,PBM binding z-score,[4],-0.286
same,PBM binding z-score,[5],1.03
same,PBM binding z-score,[6],2.59
same,PBM binding z-score,[7],0.334
same,PBM binding z-score,[8],1.15
same,PBM binding z-score,[9],-0.11
